Data from PubChem BioAssay (NCI).
Where “and” joins values, the source holds several entries; their conditions need not be identical. Identical values can stand only once. About 83,000 compounds went through this panel and 20% of them were active in at least one assay; those are over-represented in the sample as a whole.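 Values shown are percent growth following 48 h exposure of cells in 96-well plates to a single concentration of compound; below 10 was considered active.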 Unmarked numbers belong to inactive results. Calls of active or inactive are those of the source.

Test system: HL-60(TB) leukemia
Assay: NCI-60 one-dose screen, 48 h (100 = growth as untreated, 0 = no growth, -100 = all killed)
Settings: 10 µM unless noted

Structure (SMILES) | growth
Oc1ccc(Cl)cc1-c1cc(-c2ccccc2Cl)[nH]n1 | 46.6%
CCn1cnc(C[C@H](NC(=O)[C@H](CCCCNC(=O)Nc2cc(C(F)(F)F)cc(C(F)(F)F)c2)NC(=O)Nc2cc(C(F)(F)F)cc(C(F)(F)F)c2)C(=O)OC)c1 | -48.7% [100 µM] (active)
CC(C)(C)[Si](C)(C)OC1[C@@H](COC(N)=O)O[C@@H](n2cnc3c(N)ncnc32)[C@H]1O[Si](C)(C)C(C)(C)C (stereo not given in full) | -18% (active)
Nc1cc(N)ncn1 | 47.3%
O=C(O)C1CSC(c2ccccc2)N1 (stereo not given) | 128%
COC(=O)CC1=C(c2ccc([N+](=O)[O-])cc2)CCC1=O | 100%
O=S(=O)(NCCCNc1cc(-c2c(-c3cccc(O)c3)nc3sccn23)ccn1)c1cccc(Cl)c1 | 17.7%
COc1ccc(-c2nc(Nc3ccc(F)cc3)nc(Nc3ccc4c(c3)nc(C)n4Cc3ccccc3)n2)cc1 | -11.4% (active)
Nc1nc2c(nnn2C2CC(O)C(CO)O2)c(=O)[nH]1 (stereo not given) | 28.4%
CNCCCNCCCCNCCCN1C(=O)c2ccc3c4c(ccc(c24)C1=O)C(=O)N(CCCNCc1ccccc1OC)C3=O | 23%
N#Cc1cc(-c2nc3ccccc3s2)c(=O)n(NS(=O)(=O)c2ccc(Cl)cc2)c1N | 103%
CCCCCCCCn1ccc2cc(NC(=O)Cn3cc(CN4CCCC4)nn3)ccc21 | 13.8%
COc1cc2cc(Oc3ccc(NC(=O)Nc4ccc(Cl)c(Cl)c4)cc3)c(C)nc2cc1OCCN1CCOCC1 | 97.9%
COc1cc2c(cc1OCCCOc1ccc(-c3cc4ccccc4c4ccccc34)cc1)N=C[C@@H]1CCCN1C2=O | -11.8% (active)
CS(=O)(=O)Nc1cccc(C(=O)NCc2ccc(N3CCOCC3)cc2)c1 | 91.9%
C#C[C@@]1(O)[C@@H](CO)O[C@@H](n2cc(F)c3c(N)ncnc32)[C@@H]1O | -22.8% (active)
Nc1nc(Nc2cc(Cl)cc(Cl)c2)nn1S(=O)(=O)c1ccc2ccccc2c1 | 88.6%
COc1ccc(-c2nnc(SC/C(=N\O)c3ccccc3)o2)cc1 | 86.8%
O=S(=O)(NCCCNc1nccc(-c2c(-c3ccc(F)c(O)c3)nc3sccn23)n1)c1ccccc1 | 69.8%
CC1CCN(S(=O)(=O)c2ccc(S(=O)(=O)N3CCCC(c4nc5c(nnn5Cc5cccc(Cl)c5)c(=O)[nH]4)C3)cc2)CC1 (stereo not given) | 16.1%

Structure (SMILES) | growth
CCNc1ncnc2[nH]ncc12 | 95.7%
CCN1C(=O)N(CC)C2C1NN=c1s/c(=C\c3cccnc3)c(=O)n12 (stereo not given) | -27.5% (active)
Cc1ccc(C)c2c1C(=O)OC2=O | 29.7%
O=C1CC23OC4ON=C(Br)C4C2C(O)c2ccccc2N13 (stereo not given) | 102%
COc1ccc(-c2nc3cc(C(=O)NCc4ccccc4)ccc3n2C2CCCCC2)cc1 | 71.1%
CC1(C)CC2=C3C=C[C@@H]4[C@@]5(C)CCC(=O)C(C)(C)[C@@H]5CC[C@@]4(C)[C@]3(C)CC[C@@]2(C(=O)O)CC1=O | 66.8%
COCCn1cc(-c2nc(-c3cc4cccnc4n3CCOC)cs2)c2cc(OC)ccc21 | 95.6%
Cn1cnc([N+](=O)[O-])c1Sc1ncn[nH]1 | 105%
CN(C)CCCOc1ccc(OCCCN(C)C)c2c1C(=O)c1ccccc1C2=O | 5.97% (active)
Cc1ccc2c(c1)Sc1c(ccc3ccccc13)N2 | 44.9%
CC1=C([Se]CC(OC(=O)CC[Se]c2ccccc2)C(=O)NCCCCCC(=O)OCc2ccccc2)C(=O)c2ccccc2C1=O (stereo not given) | 15.5%
O=C1/C(=C/c2ccc(Cl)cc2)COc2ccc(O)cc21 | -11.3% (active)
Cc1nc(N2CCOCC2)sc1S(N)(=O)=O | 97.4%
CN(C)Cc1ccc[nH]1 | 109%
CCn1nc(-c2ccccn2)c2cccnc2c1=S | 37.4%
COc1ccc(-c2ncnc3c2ncn3C/C=C/CCl)cc1 | 65% and 79.4%
CC#CC#Cc1cccc(=O)o1 | 18.1%
CC(C)N1CN2C(=S)NC3C2N(C1)C(=S)N3C (stereo not given) | 100%
O=c1c2ccccc2oc2ccc(OCCCCCN3CCCCCC3)cc12 | 38%
O=C(NN1C(=O)CSC1c1ccc(Cl)cc1)c1[nH]c2ccc(F)cc2c1-c1ccccc1 (stereo not given) | 35.5%
